Measurements: PubChem BioAssay AID1159580 (chemical genetic matrix, 2015)
Out of some 5,500 compounds screened, about 2,000 (36%) were called active. Not shown: some 18% with an inconclusive outcome. No stated cut-off is given here; in the data, active means normalized growth mostly below about 0.91 (no sharp cut-off); inconclusive means no clear call, values can overlap the other calls; inactive means mostly above about 0.92. This is one part of the list.

Assay: chemical genetic growth profiling, strain panel (AID 1159580);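 further: tested at 20 µM; growth read once vehicle control cultures reached saturation at 30 °C; 1 = growth at the plate median or of vehicle wells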
Conditions: growth OD

Measured: normalized growth

Cn1nnnc1SCC1=C(C(=O)O)N2C(=O)C(NC(=O)C(OC=O)c3ccccc3)C2SC1 (stereo unspecified)
inactive: S. cerevisiae deletion strains, locus YJR075W, strain HOC1, stronger effect = lower value 1.01 | S. cerevisiae deletion strains, locus YKL009W, strain mrt4, stronger effect = lower value 1.02 | S. cerevisiae deletion strains, locus YKL068W, stronger effect = lower value 1.01 | S. cerevisiae deletion strains, locus YKL085W, strain MDH1 (second series), stronger effect = lower value 1 | S. cerevisiae deletion strains, locus YKL085W, strain MDH1, stronger effect = lower value 1 | S. cerevisiae deletion strains, locus YKL160W, strain elf1, stronger effect = lower value 1.01 | S. cerevisiae deletion strains, locus YKL190W, strain CNB1, stronger effect = lower value 1 | S. cerevisiae deletion strains, locus YKR001C, strain vps1, stronger effect = lower value 1.02 | S. cerevisiae deletion strains, locus YKR026C, strain gcn3, stronger effect = lower value 0.989 | S. cerevisiae deletion strains, locus YKR091W, strain srl3, stronger effect = lower value 0.995 | S. cerevisiae deletion strains, locus YLL001W, strain dnm1, stronger effect = lower value 1 | S. cerevisiae deletion strains, locus YLL026W, stronger effect = lower value 0.997 | S. cerevisiae deletion strains, locus YLL041C, strain sdh2, stronger effect = lower value 1 | S. cerevisiae deletion strains, locus YLR027C, strain aat2, stronger effect = lower value 0.992 | S. cerevisiae deletion strains, locus YLR039C, strain RIC1, stronger effect = lower value 1 | S. cerevisiae deletion strains, locus YLR058C, strain SHM2, stronger effect = lower value 1 | S. cerevisiae deletion strains, locus YLR102C, strain apc9, stronger effect = lower value 1.02 | S. cerevisiae deletion strains, locus YLR113W, strain HOG1, stronger effect = lower value 0.941 | S. cerevisiae deletion strains, locus YLR221C, strain rsa3, stronger effect = lower value 0.987 | S. cerevisiae deletion strains, locus YLR258W, strain gsy2, stronger effect = lower value 0.998 | S. cerevisiae deletion strains, locus YLR262C, strain YPT6 (second series), stronger effect = lower value 1.02 | S. cerevisiae deletion strains, locus YLR262C, strain YPT6, stronger effect = lower value 1.04 | S. cerevisiae deletion strains, locus YLR268W, strain sec22, stronger effect = lower value 1.01 | S. cerevisiae deletion strains, locus YLR320W, strain mms22, stronger effect = lower value 0.993 | S. cerevisiae deletion strains, locus YLR330W, strain CHS5, stronger effect = lower value 1 | S. cerevisiae deletion strains, locus YLR342W, strain FKS1 (second series), stronger effect = lower value 0.999 | S. cerevisiae deletion strains, locus YLR342W, strain FKS1, stronger effect = lower value 0.992 | S. cerevisiae deletion strains, locus YLR357W, strain rsc2, stronger effect = lower value 0.94 | S. cerevisiae deletion strains, locus YLR370C, strain arc18, stronger effect = lower value 0.989 | S. cerevisiae deletion strains, locus YLR371W, strain rom2, stronger effect = lower value 1.02 | S. cerevisiae deletion strains, locus YLR384C, strain iki3, stronger effect = lower value 0.991 | S. cerevisiae deletion strains, locus YLR418C, strain cdc73, stronger effect = lower value 1.04 | S. cerevisiae deletion strains, locus YML016C, strain PPZ1, stronger effect = lower value 1.01 | S. cerevisiae deletion strains, locus YML032C, strain rad52, stronger effect = lower value 1.04 | S. cerevisiae deletion strains, locus YML120C, strain ndi1, stronger effect = lower value 1.02 | S. cerevisiae deletion strains, locus YML124C, strain tub3, stronger effect = lower value 1.02 | S. cerevisiae deletion strains, locus YMR058W, strain fet3, stronger effect = lower value 0.998 | S. cerevisiae deletion strains, locus YMR078C, strain ctf18, stronger effect = lower value 1.02 | S. cerevisiae deletion strains, locus YMR125W, strain sto1, stronger effect = lower value 0.989 | S. cerevisiae deletion strains, locus YMR129W, stronger effect = lower value 1 | S. cerevisiae deletion strains, locus YMR205C, strain PFK2, stronger effect = lower value 1.02 | S. cerevisiae deletion strains, locus YMR223W, strain ubp8, stronger effect = lower value 1.02 | S. cerevisiae deletion strains, locus YMR231W, strain pep5, stronger effect = lower value 0.998 | S. cerevisiae deletion strains, locus YMR263W, strain SAP30, stronger effect = lower value 0.999 | S. cerevisiae deletion strains, locus YMR307W, strain GAS1, stronger effect = lower value 1.07 | S. cerevisiae deletion strains, locus YNL067W, strain RPL9B, stronger effect = lower value 1 | S. cerevisiae deletion strains, locus YNL071W, strain lat1, stronger effect = lower value 1 | S. cerevisiae deletion strains, locus YNL128W, strain TEP1, stronger effect = lower value 1.02 | S. cerevisiae deletion strains, locus YNL153C, strain GIM3, stronger effect = lower value 0.997 | S. cerevisiae deletion strains, locus YNL183C, strain NPR1, stronger effect = lower value 0.934 | S. cerevisiae deletion strains, locus YNL209W, strain ssb2, stronger effect = lower value 1 | S. cerevisiae deletion strains, locus YNL233W, strain BNI4, stronger effect = lower value 0.993 | S. cerevisiae deletion strains, locus YNL248C, strain rpa49, stronger effect = lower value 0.986 | S. cerevisiae deletion strains, locus YNL250W, strain rad50, stronger effect = lower value 1.02 | S. cerevisiae deletion strains, locus YNL271C, strain bni1, stronger effect = lower value 1.04 | S. cerevisiae deletion strains, locus YNL298W, strain CLA4, stronger effect = lower value 1.05 | S. cerevisiae deletion strains, locus YNL307C, strain MCK1, stronger effect = lower value 1.03 | S. cerevisiae deletion strains, locus YNL322C, strain KRE1 (second series), stronger effect = lower value 1 | S. cerevisiae deletion strains, locus YNR049C, strain mso1, stronger effect = lower value 0.988 | S. cerevisiae deletion strains, locus YNR052C, strain pop2, stronger effect = lower value 1.03 | S. cerevisiae deletion strains, locus YOL006C, strain TOP1, stronger effect = lower value 1.02 | S. cerevisiae deletion strains, locus YOL012C, strain htz1 0.769 | S. cerevisiae deletion strains, locus YOL147C, strain pex11, stronger effect = lower value 1.02 | S. cerevisiae deletion strains, locus YOR001W, strain rrp6, stronger effect = lower value 0.973 | S. cerevisiae deletion strains, locus YOR061W, strain CKA2, stronger effect = lower value 1.01 | S. cerevisiae deletion strains, locus YOR069W, strain VPS5, stronger effect = lower value 0.993 | S. cerevisiae deletion strains, locus YOR070C, strain gyp1, stronger effect = lower value 0.985 | S. cerevisiae deletion strains, locus YOR080W, strain dia2, stronger effect = lower value 1 | S. cerevisiae deletion strains, locus YOR083W, strain WHI5, stronger effect = lower value 1.01 | S. cerevisiae deletion strains, locus YOR106W, strain vam3, stronger effect = lower value 1.02 | S. cerevisiae deletion strains, locus YOR136W, strain idh2, stronger effect = lower value 1.03 | S. cerevisiae deletion strains, locus YOR144C, strain elg1, stronger effect = lower value 1.01 | S. cerevisiae deletion strains, locus YOR184W, strain ser1, stronger effect = lower value 1.02 | S. cerevisiae deletion strains, locus YOR231W, strain MKK1, stronger effect = lower value 0.983 | S. cerevisiae deletion strains, locus YOR265W, strain rbl2, stronger effect = lower value 1.01 | S. cerevisiae deletion strains, locus YOR270C, strain vph1, stronger effect = lower value 1.01 | S. cerevisiae deletion strains, locus YOR290C, strain snf2, stronger effect = lower value 1.01 | S. cerevisiae deletion strains, locus YOR316C, strain cot1, stronger effect = lower value 1.02 | S. cerevisiae deletion strains, locus YPL051W, strain arl3, stronger effect = lower value 0.983 | S. cerevisiae deletion strains, locus YPL055C, strain LGE1, stronger effect = lower value 1.02 | S. cerevisiae deletion strains, locus YPL078C, strain atp4, stronger effect = lower value 1.01 | S. cerevisiae deletion strains, locus YPL106C, strain sse1, stronger effect = lower value 1.01 | S. cerevisiae deletion strains, locus YPL240C, strain hsp82, stronger effect = lower value 0.995 | S. cerevisiae deletion strains, locus YPL241C, strain CIN2, stronger effect = lower value 1 | S. cerevisiae deletion strains, locus YPL256C, strain CLN2, stronger effect = lower value 0.999 | S. cerevisiae deletion strains, locus YPR119W, strain clb2, stronger effect = lower value 1.02 | S. cerevisiae deletion strains, locus YPR141C, strain kar3, stronger effect = lower value 1.01 | S. cerevisiae deletion strains, locus YPR163C, strain tif3, stronger effect = lower value 1.04 | S. cerevisiae deletion strains, locus YPR167C, strain met16, stronger effect = lower value 1.02 | S. cerevisiae deletion strains, strain wtn01, stronger effect = lower value 1.01 | S. cerevisiae strains, strain wild type, stronger effect = lower value 1
